The text below walks through data of ChEMBL document CHEMBL2218924, “A broad activity screen in support of a chemogenomic map for kinase signalling research and drug discovery” (Biochem J, 2013).

The target in experiment [1] is T1, Mitogen-activated protein kinase 12 (Homo sapiens) (UniProt P53778).
T1 sequence (whole entry): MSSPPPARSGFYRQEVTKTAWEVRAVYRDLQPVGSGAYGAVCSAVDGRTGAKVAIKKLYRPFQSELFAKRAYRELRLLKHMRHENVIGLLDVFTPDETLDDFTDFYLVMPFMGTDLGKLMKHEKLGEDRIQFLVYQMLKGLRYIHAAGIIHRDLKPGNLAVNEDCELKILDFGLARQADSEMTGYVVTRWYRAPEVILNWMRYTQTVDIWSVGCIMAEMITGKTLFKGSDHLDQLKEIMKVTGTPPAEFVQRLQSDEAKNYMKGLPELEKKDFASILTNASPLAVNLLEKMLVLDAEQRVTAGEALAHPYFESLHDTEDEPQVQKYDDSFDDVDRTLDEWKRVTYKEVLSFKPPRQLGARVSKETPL
Particulars: at 1 µM.

For experiment [2], the target named is T1, Mitogen-activated protein kinase 12 (Homo sapiens). Conditions: at 10 µM.

With `NC(=O)Nc1sc(-c2ccc(F)cc2)cc1C(N)=O`, the residual activity amounted to 90% in experiment [1] and 82% in experiment [2].
As to `NC(=O)c1ccc2[nH]c(-c3ccc(Oc4ccc(Cl)cc4)cc3)nc2c1`, the residual activity is 93% in experiment [1] and 92% in experiment [2].
As to `c1ccc2c(-c3ccncc3)c[nH]c2c1`, the residual activity in experiment [1] came to 100%; in experiment [2], 94%.
For `CC(=O)c1ccc(N2CCOCC2)cc1O`, the residual activity in experiment [1] came to 110%; in experiment [2], 102%.
Regarding `Cn1cc(/C=C2\C(=O)Nc3ccc(S(N)(=O)=O)cc32)c2ccccc21`, the residual activity in experiment [1] turned out to be 99%; in experiment [2], 104%.
Take `O=C1NC(=O)C(c2cn(CCCn3ccnc3)c3ccccc23)=C1Nc1ccccc1`: the residual activity was found to be 104% in experiment [1] and 100% in experiment [2].
In the same order, the values of `COc1cccc(-c2cc(=O)c3ccccc3o2)c1N` are 102% and 96%.
On to `COc1ccc(C(=O)Nc2sc3c(c2C(N)=O)CCCC3)cc1OC`, for which the residual activity was determined as 95% in experiment [1] and 83% in experiment [2].
For `COc1ccc(CNc2nc(N(CCO)CCO)nc3c2ncn3C(C)C)cc1`, the results for the residual activity in experiment [1] and in experiment [2] were 109% and 99%, respectively.
Consider `Nc1ccc2ncnc(NCCc3ccc(Oc4ccccc4)cc3)c2c1`, for which the figures for the residual activity in experiment [1] and in experiment [2] were 107% and 108%, respectively.
For `Cc1cc2ncc(-c3ccccc3)nc2cc1C`, the residual activity in experiment [1] and in experiment [2] was 100% each time.
Regarding `O=C(O)/C=C/c1cc(Br)c(Br)c(Br)c1Br`, the residual activity was 110% in experiment [1] and 90% in experiment [2].
Consider `CN(C)c1ccc(/C=C2\C(=O)Nc3ccccc32)cc1`, for which the residual activity in experiment [1] stood at 113%; in experiment [2], 83%.
As for `c1ccc(-c2cnc(Nc3ccc(OCCN4CCCC4)cc3)s2)cc1`, the residual activity is 115% in experiment [1] and 100% in experiment [2].
As to `Nc1ncnc2[nH]nc(Nc3ccc(F)cc3)c12`, the residual activity came out at 101% in experiment [1] and 96% in experiment [2].
Turning to `O=C(CCCc1ccc(-c2ccccc2F)cc1)Nc1ccc(O)cc1`, the residual activity in experiment [1] was 101%; in experiment [2], 100%.
For the compound `COc1cc2nccc(Oc3ccc(NC(=S)NC(=O)c4ccccc4C)cc3)c2cc1OC`, the figures for the residual activity in experiment [1] and in experiment [2] were 99% and 94%, respectively.
